According to ChEMBL document CHEMBL3988442, “University of Dundee, Small-Polar-MMV Screening Library” (2021):
Several values for one entry are separate records, joined by “and”; a condition that tells them apart may be missing. Identical values can stand only once. In all, about 34,000 compounds went through this assay and about 290 (0.85%) showed an effect of 50% or more. This is one part of a sample in which strong results are shown more often than they occur.

System: Plasmodium falciparum
Experiment: Plasmodium falciparum sporozoite viability assay
Type: functional, organism-based
Set-up: scale not given: in the data most compounds retested in dose-response had high values

Row | SMILES | Percent Effect | Percent Effect (10 mM as filed; unlikely as a test dose)
1 | CC(CO)CN(Cc1ccccc1)Cc1cnc2ccccc2n1 (stereo not given) | – | 33.49% and 37.4%
2 | COc1ccc(NC(=O)c2ccc(CN3CC[C@H](O)C3)cc2)c(OC)n1 | – | -15.85% and -8.926%
3 | Cc1cc(CN(C)C(=O)c2ccc(N(C)C)nc2)no1 | 3.089% | –
4 | Cc1ccccc1-c1noc(CN2CC(n3cccn3)C2)n1 | -26.31% | –
5 | O=C(O)C(F)(F)F.O=C1COC2(CCN(Cc3ccoc3)CC2)CN1c1ccsc1 | -2.422% | –
6 | CCC(=O)N1CC[C@H](O)[C@@H]1Cc1ccccc1 | -1.986% | –
7 | CN(C)CC(C)(O)CNC(=O)Nc1sc2ccccc2c1Cl (stereo not given) | – | 52.95% and 62.95% and 63.37%
8 | Cc1ccc(-c2ccc(C3CNCCO3)nc2)cc1.Cl (stereo not given) | – | 90.92% and 91.35% and 89.87%
9 | Cc1nc(C)n(C2CCCN(C(=O)c3csc(CC(C)C)n3)C2)n1 (stereo not given) | 0.06439% | –
10 | CN(C)c1cc(N2CCN(c3ccccn3)CC2)ncn1 | -18.98% | –
11 | Cc1ccsc1-c1cccc(-c2ccn(CC3CCNC3)n2)c1 (stereo not given) | – | 75.23% and 72.27% and 75.29%
12 | CC/N=c1\nc(NCC)nc2n1C(O)(Nc1cc(C)ccc1C)CS2 (stereo not given) | – | -7.651% and -13.62%
13 | CCC1CN(C(=O)c2ncccc2O)CCC(=O)N1Cc1ccccc1 (stereo not given) | – | -58.66% and -61.44%
14 | Cc1cc(C(=O)N2CCCC(C)C2)ccc1NCc1nc(C(C)C)no1 (stereo not given) | – | 54.84% and 44.37% and 61.2%
15 | CCOC(=O)c1ccc(NC(=O)Cn2cc(I)cn2)cc1 | – | -22.37% and -20.15% and -13.35%
16 | Cc1cccc(-n2c(C)cc(C(=O)N3CCn4c(C)nnc4C3)c2C)c1 | – | 50.81% and 47.19% and 51.44%
17 | Cc1ccc(-c2nccn2-c2ccc(OC3CCN(C)CC3)cc2)o1 | – | 49.42% and 35.94%
18 | Cl.Cn1ncc2c1CCCC2NCc1cc(Br)cs1 (stereo not given) | – | 6.252% and 7.152% and 13.18%
19 | Cc1cccnc1C(Cc1ccsc1)NCc1cnc(N(C)C)nc1 (stereo not given) | -1.422% | –
20 | CC(C)(C)NCc1ccc(OCc2ccc3c(c2)OCCO3)cc1.Cl | – | -36.62% and -27.49%
21 | CC1CN(c2ccccc2Cl)C(=O)CN1C(=O)c1c[nH]c(=O)c(Cl)c1 (stereo not given) | 1.644% | –
22 | CC(O)CN1CCC(CNCc2ccc(C(N)=O)cc2)CC1 (stereo not given) | 0.9015% | –
23 | Cc1cnn(CC2CCCCN2Cc2nc(N)c3ccccc3n2)c1 (stereo not given) | – | 41.2% and 50.14% and 52.23%
24 | COc1ccc(COCC(=O)N2CCN(CC(C)(C)O)CC2)cc1 | – | 7.514% and -16.19% and -8.725%
25 | Cc1ccc(-c2nc(CN3CCCC3Cn3cc(C)cn3)no2)cc1 (stereo not given) | -11.03% | –

Row | SMILES | Percent Effect | Percent Effect (10 mM as filed; unlikely as a test dose)
26 | O=C(CCCc1ccccn1)N1CCCC(n2cccn2)C1 (stereo not given) | 0.2979% | –
27 | CN(C)CCNc1ccc(-c2nc(-c3ccccc3F)no2)cn1 | – | 80.1% and 68.27%
28 | Cc1nc2c(c(NCCc3nccs3)n1)CCN(CC1CC1)CC2 | -1.253% | –
29 | CCn1cc(CN2CCCN(C(=O)c3ccccc3OC)CC2)cn1 | 5.544% | –
30 | Cl.Cn1ccnc1CNC(=O)c1cnc(C2CCNCC2)cn1 | 2.787% | –
31 | O=C(COCc1ccccc1Cl)N1CCN(c2ncccn2)CC1 | 3.259% | –
32 | Cc1[nH]ccc1C(=O)Nc1cccc(CN2CCC(O)CC2)c1 | 11.84% | –
33 | CCOC(=O)c1sc2ccsc2c1CNC(=O)CCOC | -1.34% | –
34 | Cc1cnn(CC2CN(Cc3nc4ccccc4o3)CCO2)c1 (stereo not given) | -0.5102% | –
35 | Cc1cnccc1-n1nc(C(C)C)nc1CS(C)(=O)=O | – | 82.57% and 75%
36 | CC(C)c1n[nH]c(C(=O)Nc2ccncc2)c1Br | – | 98.93% and 67.14% and 45.46%
37 | Cc1cnn(CC2CN(Cc3nc4ccccc4s3)CCO2)c1 (stereo not given) | – | 55.85% and 70.99% and 46.92%
38 | Cc1nc(C2CN(C)CCO2)cc(N2CCSCC2)n1 (stereo not given) | -0.8223% | –
39 | O=C(NCC1CCCO1)c1nc2c(s1)CCCN2C(=O)C1CC1 (stereo not given) | -5.565% | –
40 | Cc1cn2c(n1)CCC(NC(=O)c1cc[nH]n1)C2 (stereo not given) | 2.695% | –
41 | CCc1nc(CNC2CCCc3c2cnn3CC)cs1 (stereo not given) | – | -15.59% and -14.06%
42 | CCc1n[nH]c(C(=O)NCCn2ccnc2C)c1C | – | -3953% and -3827%
43 | O=c1cc(N2CCNCC2)cnn1CCc1ccc(F)cc1 | – | -29.24% and -24.74%
44 | Cc1nn(CC(C)C)c(N(C)C)c1CNCc1ccccc1CO | 9.702% | –
45 | Cc1ncsc1CN(C)Cc1cc2c(cc1OC(F)F)OCO2 | – | 74.26% and 62.83%
46 | CC(C)n1nnc(CC(=O)NCC2(c3ccccc3F)CCCC2)n1 | 17.65% | –
47 | Cc1cnn(CC2CCCN2C(=O)c2c(C)noc2C(C)C)c1 (stereo not given) | 2.244% | –
48 | OCC1CCCCN1c1ccc(-c2nc(-c3ccccc3F)no2)cn1 (stereo not given) | – | 104% and 108.6% and 106.3%
49 | CCOC(=O)C1CCCN(c2ccc(-c3nc(C)no3)cn2)C1 (stereo not given) | -0.4292% | –
50 | Cc1cc(CN2CCN(C(=O)NCc3csc(C)n3)CC2)on1 | -16.07% | –

Row | SMILES | Percent Effect | Percent Effect (10 mM as filed; unlikely as a test dose)
51 | Cc1nccc([C@@H]2C[C@H]3CN(S(=O)(=O)c4ccccc4)C[C@H]3O2)n1 | -0.614% | –
52 | Cc1nc2cc(O)nn2c(C)c1CCC(=O)NCc1cc(Br)cs1 | 3.643% | –
53 | COc1cccc(Nc2nc(C3CCCNC3)c3sc(C)c(C)n23)c1.Cl (stereo not given) | – | 4.856% and 5.657% and 12.75%
54 | Cn1ccnc1C(=O)N[C@@H]1CN(Cc2ccoc2)[C@@H]2CCCO[C@@H]21.O=C(O)C(F)(F)F | 4.904% | –
55 | CC(C)N(C)S(=O)(=O)c1ccc2c(c1)CCN(C(=O)c1cnccn1)C2 | -1.97% | –
56 | COc1cccc(Nc2nc(-c3ccncc3)nc3c2CNCC3)c1.Cl | 6.202% | –
57 | Cc1ccc(CC(=O)N2CCN(c3nccs3)CC2)s1 | 2.447% | –
58 | O=C(Nc1ccccc1OCCc1ccccn1)N1CCOCC(O)C1 (stereo not given) | 6.804% | –
59 | CC(C)OCCCN(Cc1ccncc1)Cc1cc(F)cc(F)c1.Cl | 11.64% | –
60 | Cc1ccnc(NC(=O)c2cncc(C3CCNCC3)n2)c1 | 28.13% | –
61 | O=C(NCCc1ccccn1)Nc1cc(C(F)(F)F)c[nH]c1=O | 1.519% | –
62 | CN1CCOC(CNC(=O)CCCOc2ccccc2F)C1 (stereo not given) | – | 51.69% and 61.26% and 47.35%
63 | Cc1ccc(CNC2CCCN(Cc3noc(C4CC4)n3)C2)s1 (stereo not given) | 14.12% | –
64 | CC1=N[C@@]2(CC[C@@H]3CN(Cc4ccccc4)C[C@@H]32)C(=O)N1CC1CC1.O=C(O)C(F)(F)F | 2.527% | –
65 | CNc1cncc(C2CCCN2C(=O)c2ccc3c(c2)CCC3)n1 (stereo not given) | 5.523% | –
66 | O=C(c1cc(-c2cccnc2)[nH]n1)N1CCCC(c2cnccn2)C1 (stereo not given) | 12.79% | –
67 | c1ccc(CCN2CCc3c(ncn3C3CC3)C2)nc1 | – | 67.57% and 58.81%
68 | CN(C)C(=O)CN1CC[C@]2(CN(CC3CC3)C[C@H]2c2ccccc2)C1=O.O=C(O)C(F)(F)F | 2.654% | –
69 | COC(=O)[C@@H]1CN(C(=O)c2cscn2)C[C@H]1c1ccc(OC)cc1 | 5.827% | –
70 | COc1cccc(-n2cc(CN(C)C(=O)c3cnc(O)cn3)cn2)c1 | – | 70.55% and 77.42%
71 | O=C(NCCCO)c1cnc(-c2ccccc2)nc1O | -8.71% | –
72 | Cc1noc(CN(CCc2cccs2)Cc2cccc(C#N)c2)n1 | – | -26.23% and -21.92%
73 | O=C(O)C(F)(F)F.O=C(O)C(F)(F)F.c1cncc(C2COC3(CCN(Cc4cccs4)CC3)C2)c1 (stereo not given) | -1.667% | –
74 | Cc1cccc(NC2CCN(C(=O)Nc3ccncc3)CC2)n1 | – | -1.906% and 4.517% and 18.88%
75 | Cc1nc(C)n(C2CCCN(C(=O)CCOC(C)C)C2)n1 (stereo not given) | 5.53% | –

Row | SMILES | Percent Effect | Percent Effect (10 mM as filed; unlikely as a test dose)
76 | CCCNCc1ccc(OCc2ccc3c(c2)OCCO3)cc1.Cl | – | -30.54% and -21.42%
77 | CCOc1ccnc(N[C@@H](Cc2ccccc2)C(N)=O)n1 | 0.8772% | –
78 | O=C(O)c1ccc(=O)n(CC(c2ccc(Cl)cc2)N2CCOCC2)c1 (stereo not given) | 5.86% | –
79 | c1csc(-c2nc(CN3CCOC(Cn4cncn4)C3)co2)c1 (stereo not given) | 15.52% | –
80 | CC(Cn1ccnc1)NC(=O)C1(c2ccc(F)cc2)CCCC1 (stereo not given) | 23.02% | –
81 | CCn1cnnc1CNC(=O)N1CCC(CN2CCCCCC2)CC1 | 4.778% | –
82 | COc1ccc(-c2cc(C3CCCNC3)ccn2)cc1.Cl (stereo not given) | 3.809% | –
83 | c1ccc2sc(N3CCCC4(CCOC4)C3)nc2c1 (stereo not given) | – | -44.73% and -22.63% and -45.78%
84 | CN1CCn2nc(-c3nc4ccccc4n3C)cc2C1 | – | 21.76% and 43.98%
85 | OCC1CCCN1c1cc(N2CCc3ccccc3C2)ncn1 (stereo not given) | 3.468% | –
86 | CN(Cc1noc(C2CC2)n1)C1CCN(Cc2ccccc2C#N)C1 (stereo not given) | 5.942% | –
87 | CN(C)C(=O)CN1CCC2(CC1)CC(=O)c1ccc3ccccc3c1O2 | – | 28.41% and 58.1% and 56.14%
88 | O=C(NC1CCCC1)C1Cc2nc(-c3ccsc3)sc2N1CC1CC1 (stereo not given) | – | 9.544% and 5.829% and 5.902%
89 | OC1CCN(c2ccc(CNc3nc4ccccc4s3)cc2F)CC1 | – | 62.02% and 41.95% and 71.05%
90 | CC(=O)Nc1ncc(S(=O)(=O)Nc2cccc(C)c2)s1 | – | -25.8% and -18.95%
91 | CCn1ncc2c1CCCC2NCc1ccc2c(c1)CCO2 (stereo not given) | – | 59.7% and 48.65% and 59.52%
92 | CCCC(=O)N1CCCC(c2ccccn2)C1 (stereo not given) | -4.87% | –
93 | CCCN(C(=O)c1cnccn1)c1nc2c(s1)CCc1c-2cnn1C | 1.308% | –
94 | CCc1ccc(C(=O)NCc2ccnc(N3CCN(C)CC3)c2)o1 | 8.293% | –
95 | CC(C)N1CCO[C@@H]2CN(C(=O)NCc3ccccc3)CC[C@@H]2C1.O=C(O)C(F)(F)F | 8.185% | –
96 | O=C(Nc1cc(-c2ccccc2)on1)N1CC[C@H](O)C1 | – | -24.83% and -17.1%
97 | CN(C)CCN1Cc2ncn(C)c2C(COCC(=O)N(C)C)C1 (stereo not given) | 10.44% | –
98 | c1cnc(-c2nc(CN3CCC(c4ccn[nH]4)CC3)cs2)nc1 | 5.764% | –
99 | O=C(CCCc1nc(-c2ccccc2)no1)N1CCN(CCO)CC1 | 11.73% | –
100 | Cl.c1ccc(-c2cc(CNCCCC3CCOC3)c3nnnn3c2)cc1 (stereo not given) | -4.775% | –
